# From PubChem BioAssay AID624417 (National Center for Advancing Translational Sciences (NCATS), 2012)
# Out of some 410,000 compounds screened, about 6,400 (1.6%) were called active. Roughly 20% stayed inconclusive and do not appear here. Calls follow the shape of the dose curve; as a rule, active = well fitted inhibition curve with a large enough effect; inconclusive = small, poorly fitted or top-dose-only effect; inactive = no such curve, though single readings can be large or run the other way. Many of the other results were omitted from the sample, so actives are more common in it than they were.
# Biological target: Glucagon-like peptide 1 receptor (Homo sapiens) (UniProt P43220)
# Sequence (P43220 whole entry, looked up): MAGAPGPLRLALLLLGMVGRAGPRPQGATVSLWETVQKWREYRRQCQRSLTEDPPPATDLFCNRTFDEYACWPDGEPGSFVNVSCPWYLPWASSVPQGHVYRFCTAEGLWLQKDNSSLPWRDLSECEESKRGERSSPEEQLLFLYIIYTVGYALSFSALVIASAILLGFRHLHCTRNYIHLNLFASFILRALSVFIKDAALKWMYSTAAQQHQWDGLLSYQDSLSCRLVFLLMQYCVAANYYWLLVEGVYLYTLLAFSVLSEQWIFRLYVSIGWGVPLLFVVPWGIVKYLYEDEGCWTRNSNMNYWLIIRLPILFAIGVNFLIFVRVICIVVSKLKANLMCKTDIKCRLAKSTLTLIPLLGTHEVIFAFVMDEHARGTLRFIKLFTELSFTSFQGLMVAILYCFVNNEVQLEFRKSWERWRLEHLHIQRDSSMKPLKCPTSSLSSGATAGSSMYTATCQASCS
# Test: qHTS of GLP-1 Receptor Inverse Agonists (Inhibition Mode); also: nearly all actives have a fitted effect of over 55% in size
# Settings: HEK293 GLP-1R CRE-luciferase, luminescence, 24 h, GLP-1R form is constitutively active; series mostly up to 38.3 µM; activity change, negative = inhibition: at the top concentration
# Summary of the method: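 Using stably transfected HEK293 (constitutively active GLP-1R, cAMP-luciferase reporter), compounds were incubated 24 hr and luciferase measured by luminescence.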
# % is scaled to controls: 0 for no effect and ±100 for the full control effect; potency is read from the fitted curve at half-maximal effect.
SMILES,"activity change, negative = inhibition",Potency
O=C(N=C1SC2CS(=O)(=O)CC2N1Cc1ccccc1)c1ccccc1 (configuration not stated),0.0638% (inactive),
CC(NC(=O)CN1CCN(Cc2ccc(Cl)cc2)C1=O)c1ccc2c(c1)OCCO2 (configuration not stated),-23.5% (inactive),
Cc1cc(-c2ccccc2)n2nc(C)c(-c3ccccc3)c2n1,-1.84% (inactive),
Cc1ccc(CCNC(=O)C2CCN(c3nnc(-n4cccc4CNc4ccc(C)cc4)s3)CC2)cc1,,4.47 µM (active)
CC(C)c1cc(C(=O)O)n[nH]1,0% (inactive),
C=C1C(=O)[C@]23C[C@H]1CCC2[C@@]1(C)C(C[C@@H]3O)[C@](C)(C(=O)O)CC[C@@H]1O (some centres not stated),17.2% (inactive),
Cc1ccc(S(=O)(=O)NC(=O)Nc2nc(-c3ccc(F)c(F)c3)cs2)cc1,5.25% (inactive),
CC1CN(Cc2ccccc2)C(=S)NC1=O (configuration not stated),0.404% (inactive),
Cc1ccc(C(C)C)cc1OCCN1CCCC1,-7.22% (inactive),
Clc1ncn(CCOc2ccccc2)c1Cl,15.4% [at 0.307 µM] (inactive),
CCC(=O)N1Cc2cc(C(=O)NCc3cccc(F)c3)nc(-c3cccc(C4=CCCC4)c3)c2[C@H]1CCO,16% (inactive),
O=C(CCCN1C(=O)/C(=C/c2cccs2)SC1=S)Nc1ccc(O)cc1,,5.01 µM (active)
CCSc1ncc(Cl)c(C(=O)Nc2c(C(=O)c3ccccc3)oc3ccccc23)n1,7.74% (inactive),
CN1CCN(C(=O)c2ccc(NC(=O)c3ccc(Br)o3)cc2)CC1,22.9% (inactive),
COc1ccccc1OCC(O)CN1CCOCC1 (configuration not stated),4.18% (inactive),
O=C(NCc1cccnc1)c1cc(C2CCCCN2C(=O)CCc2ccccc2)on1 (configuration not stated),3.69% (inactive),
Cc1cc2oc(=O)cc(CN(C)Cc3ccccc3)c2cc1Cl,-22.1% (inactive),
CC(C)c1cc(C(=O)N(C)C2CCCN(Cc3ccccc3F)C2)n(C)n1 (configuration not stated),-8.11% (inactive),
Cc1cc(C)c(S(=O)(=O)NN=C2c3ccccc3[C@H]3Cc4csc[n+]4[C@@H]23)c(C)c1,18.1% (inactive),
O=C1NC[C@H](CCCCN2C[C@H](Cc3ccccc3)N(Cc3ccccc3)C(=O)C2=O)N(CCc2ccc(O)cc2)C1=O,8.51% (inactive),
COc1ccccc1NS(=O)(=O)c1ccc(C)c(C(=O)NCC(c2ccco2)N(C)C)c1 (configuration not stated),14.3% (inactive),
O=S1(=O)CC(N2CCN(CCO)CC2)CN1C1CCCC1 (configuration not stated),16.4% (inactive),
CCOc1ccc(OCC)c(NC(=O)CN(C)S(=O)(=O)c2cccc3nsnc23)c1,,6.31 µM (active)
O=C(COC(=O)CSc1ccccc1)Nc1ccc(F)cc1F,-0.781% (inactive),
CCOC(=O)N1CCN(Cc2nc(Cc3cccc(C(F)(F)F)c3)no2)CC1,-5.14% (inactive),
CCc1nc2c(OCCOc3ccccc3)cccn2c1N(C)C(=O)c1ccccc1F,-23.8% (inactive),

SMILES,"activity change, negative = inhibition",Potency
O=C(c1[nH]ncc1-c1ccc(Cl)cc1)C1CO1 (configuration not stated),,11.2 µM (active)
COc1ccccc1NC(=O)C(CC(=O)O)Cc1cc(C)cc(C)c1 (configuration not stated),-6.79% (inactive),
O=C(Nc1nnc([C@H]2C[C@H](O)[C@@H](CO)O2)s1)c1cccc(Cl)c1,-12.3% (inactive),
CC(C)Nc1nc(N(c2ccccc2)c2ccccc2)nc(-n2ccnc2)n1,0.283% (inactive),
Cc1ccc(Cn2cc(CN3CC(N4CCN(C)CC4)CS3(=O)=O)nn2)cc1 (configuration not stated),23.4% (inactive),
Cc1cccc(C)c1OCC(O)CN1CCCCC1 (configuration not stated),-1.02% (inactive),
Cc1ccc2nc(-c3ccccc3)c(CC3CCCCC3)n2c1,-29.8% (inactive),
c1ccc(CCc2nc(-c3ccncc3)no2)cc1,2.26% (inactive),
O=C(NC1CCCCC1)C1CCCN(S(=O)(=O)c2ccc(Br)s2)C1 (configuration not stated),12.5% (inactive),
NS(=O)(=O)c1cccc(NC(=O)CSc2nc3ccccc3n2-c2ccccc2)c1,33.1% [at 7.66 µM] (inactive),
Cc1ccc(NC(=O)Cc2ccc(NC(=O)N3CCCCc4ccccc43)cc2)cc1,,7.94 µM (active)
O=C(O)c1cccc(N=NN2CCCCCC2)c1,,3.55 µM (active)
CC(C)CN1CCC1(C)C(=O)Nc1ccc(OC(F)F)cc1 (configuration not stated),-21% (inactive),
C[C@@H]1CN([C@H](C)CO)C(=O)CCCn2cc(nn2)CO[C@H]1CN(C)S(=O)(=O)c1ccc(Oc2ccccc2)nc1,3.37% (inactive),
COc1ccc(C/C(N)=N/OC(=O)c2ccco2)cc1OC,47.5% (inactive),
CCOc1c(Br)cc(/C=C2\C(=O)N(CCC#N)N=C2C)cc1OC,-9.5% (inactive),
Cc1ccc2cccc([N+](=O)[O-])c2n1,8.75% (inactive),
CC(C)n1cnc2c(Nc3cccc(Cl)c3)nc(N(CCO)CCCO)nc21,,10 µM (active)
COc1ccc(Cl)cc1NC(=O)CSc1nc2ccccc2c2nc(-c3ccccc3)nn12,9.31% (inactive),
COc1ccc([C@H]2CC(=O)C[C@@H](CCn3cc(CC4CCCC4)nn3)O2)cc1,21.5% (inactive),
Cc1cccc(NC(=S)N(CCN(C)C)C(C)c2ccco2)c1 (configuration not stated),-25.9% (inactive),
COc1cccc(-c2cc(NC(C)=O)c3ncc(-c4cccc(C(C)=O)c4)n3c2)c1,-16.5% (inactive),
Cc1cc(C(=O)N2CCCC2(C)C(=O)O)c(C)o1 (configuration not stated),25.9% (inactive),
O=C(NCc1ccccc1)C1c2ccccc2OCC(=O)N1CCCN1CCOCC1 (configuration not stated),20.2% (inactive),
O=C(NCc1nnnn1-c1ccc(Cl)cc1)c1ccc([N+](=O)[O-])o1,12.3% (inactive),
COc1cc(OC)c(C(=O)OCC(=O)N2CC(=O)Nc3ccccc32)cc1OC,19.5% (inactive),

SMILES,"activity change, negative = inhibition",Potency
C[C@@H]1Cn2cnc(C(=O)Nc3ccc(CNC(=O)OC(C)(C)C)cc3)c2C(=O)N1,10.1% (inactive),
Cc1nnc(NCCO)c2ccccc12,20.4% (inactive),
COn1c(-c2ccc(Cl)cc2Cl)nc2ncccc21,3.04% (inactive),
O=[N+]([O-])c1cc(Br)c(O)c(/C=N/Nc2nc3ccccc3s2)c1,,4.47 µM (active)
Cc1nc2nc3c(cn2n1)C(=O)CC(c1ccccc1)C3 (configuration not stated),-0.051% (inactive),
Cc1cc(Br)ccc1NC(=O)CCCOc1cc(=O)n(C)c2ccccc12,7.24% (inactive),
CC(=O)c1ccc(S(=O)(=O)Nc2ccc(C(=O)NCC(c3ccccc3)N(C)C)cc2)cc1 (configuration not stated),7.27% (inactive),
Cc1noc(C)c1CSCC(=O)Nc1nc2ccc(Oc3ccccc3)cc2s1,,7.94 µM (active)
OC(c1ccc(Cl)c(F)c1)c1ncc(-c2ccccc2Cl)[nH]1 (configuration not stated),-21.2% (inactive),
CCOc1ccc(N(Cc2ccccc2)C(=O)c2nc(SCC)ncc2Cl)cc1,,5.62 µM (active)
COC(=O)CN(c1nc(C)c(Cl)c(OC)n1)S(=O)(=O)c1ccc(C)cc1,,10 µM (active)
Oc1cccc(/C=N/Nc2ccc(Cl)nn2)c1O,,1.12 µM (active)
CSc1ccc(/C=C/C(=O)NC23CC4CC(CC(C4)C2)C3)cc1,,11.2 µM (active)
O=[N+]([O-])c1ccc(N2CCOCC2)cc1,2.47% (inactive),
CN(Cc1ccccc1F)c1cc2c(c3c1ccn3C)C1CCC2O1 (configuration not stated),-30.3% (inactive),
CC(C)OC(=O)CC(=O)CC(O)c1cccc([N+](=O)[O-])c1 (configuration not stated),1.7% (inactive),
O=C(CSCc1ccc(Cl)cc1)N1CCN(Cc2ccc3c(c2)OCO3)CC1,,10 µM (active)
CC1CCc2sc(C(=O)NCC(c3ccco3)N3CCCCC3)cc2C1 (configuration not stated),,8.91 µM (active)
O=S(=O)(CCc1nc2ccccc2o1)c1ccc(Cl)cc1,-14.7% (inactive),
C[C@H]1CN([C@@H](C)CO)C(=O)CCCn2nncc2CO[C@@H]1CN(C)Cc1ccc(Oc2ccccc2)cc1,-3.26% (inactive),
CN(C)C(=O)c1cccc(-c2cnc3c(NC=O)cc(-c4ccc(C(=O)N5CCOCC5)cc4)cn23)c1,-2.79% (inactive),
O=C(Nc1ccc(F)cc1)c1ccc(S(=O)(=O)NCc2cccnc2)cc1,-6.58% (inactive),
COC(=O)c1ccc2nc(-c3ccc(Cl)cc3)c(Cc3cccc(F)c3)n2c1,3% (inactive),
O=c1[nH][nH]c2c1[C@H](c1ccc(Cl)cc1)O[C@H](CCc1ccccc1)C2,,10 µM (active)
COC(=O)c1ccc(CN2C(=O)C(Cc3ccccc3)ON=C2c2ncccc2C)o1 (configuration not stated),23.9% (inactive),
O=C(C1=C[C@H](C2CC2)C[C@H](OCc2ccc(CO)cc2)O1)N1CCN(Cc2ccccc2)CC1,5.02% (inactive),

SMILES,"activity change, negative = inhibition",Potency
CC(=O)N1C[C@@H](CO)[C@@H](N(C)C(=O)c2ccco2)C[C@H]1c1ccccc1,17.5% (inactive),
Cc1ccc(S(=O)(=O)N(CC(=O)N2CCc3ccccc3C2)c2cccc(Cl)c2)cc1,,8.91 µM (active)
CCCOc1ccc(F)cc1-c1cc(C(=O)Nc2ccc(F)cc2)[nH]n1,-12.9% (inactive),
O=C(/C=C/c1ccc(F)cc1)Nc1cccc(S(=O)(=O)Nc2cccc(C(F)(F)F)c2)c1,-16.8% (inactive),
O=C(NCc1ccncc1)c1cccc(NS(=O)(=O)c2ccc(F)c(F)c2)c1,-12.2% (inactive),
CC(C)C[C@H]1CNC(=O)C(=O)N1C[C@H]1CCCN1C[C@H](Cc1ccc(O)cc1)N1C[C@H](CC(C)C)N(CC2CCCCCC2)C(=O)C1=O,16.7% (inactive),
Cc1ccccc1S(=O)(=O)NC(=O)C1(C)CCN1C(=O)C1(c2ccccc2)CCCC1 (configuration not stated),-25.9% (inactive),
c1ccc2c(CCN3CCNC[C@H]3Cc3cccc4ccccc34)cccc2c1,-11.6% (inactive),
COCCCN1C(=O)C(CC(=O)NCc2cccs2)CC(C(=O)N2CCOCC2)=C1C (configuration not stated),5% (inactive),
CC(C)N(C(=O)[C@H]1C[C@H](CC(=O)NCCC2=CCCCC2)C(=O)N2CCc3c([nH]c4cc(CCC(=O)N(C)C)ccc34)[C@]12C)C(C)C,-32.8% (inactive),
CC1(C(=O)NS(=O)(=O)c2ccccc2)CCN1C(=O)C1CCCCC1 (configuration not stated),-3.17% (inactive),
O=C(OCc1ccccc1)N1CCC2CC1c1cc(N3CCN(S(=O)(=O)c4cc(Cl)cc(Cl)c4)CC3)ccc12 (configuration not stated),-0.327% (inactive),
CC(C)Nc1ncnc2c1ncn2[C@H]1CN(Cc2ccncc2)C[C@@H](CO)O1,29.6% (inactive),
CCCNC(=O)C1(C)CCN(C(=O)c2ccc(F)cc2Cl)C1 (configuration not stated),11.7% (inactive),
CCN(CC(=O)Nc1cc(Cl)ccc1C)C(=O)Cn1c(=O)cnc2ccccc21,0.702% (inactive),
CCn1c(SCC(=O)NC2CCCC2)nnc1-c1ccoc1C,-16.5% (inactive),
Cc1ccc(-n2cc3ccc([N+](=O)[O-])cc3n2)cc1,-54% (inactive),
Cc1cccc([C@@H]2[C@@H]3C(=O)N(Cc4ccccc4)C(=O)[C@@H]3[C@]3(Cc4ccc(Cl)cc4)C(=O)N(c4cccc(Cl)c4)C(=O)N23)c1,-13.2% (inactive),
OC(COc1ccc(F)cc1Cl)CN1CCc2ccccc2C1 (configuration not stated),,10 µM (active)
N#Cc1ccc(C(C(=O)NCc2ccccc2)n2c(=O)c(-c3ccco3)nc3ccccc32)cc1 (configuration not stated),-11.9% (inactive),
CCc1noc(C)c1C(=O)Oc1ccc(N(C)S(=O)(=O)c2ccc(C)c(C)c2)cc1,,12.6 µM (active)
COc1ccc(OC)c(CN2C(=O)CCC2(C)c2nnnn2Cc2ccccc2)c1 (configuration not stated),23.1% (inactive),
O=C(NCc1ccccc1)C1=C[C@@H](C2CCCCC2)C[C@@H](OCc2ccc(CO)cc2)O1,,10 µM (active)
CCCNC(=O)C1(C)CCCN(Cc2cccc(C(F)(F)F)c2)C1 (configuration not stated),-27.8% (inactive),
